Lassa entry inh = blocks Lassa virus binding to or entry into cells | Lassa virus pseudotype entry inhibition, cell reporter | Potency, µM (highest dose often 37.9 µM), inactives show top-dose activity change, negative = inhibition, actives largely listed as inhibitors | actives 1.2% (n = 300,000) | AID 540256; calls by dose curve; tested in HEK293 cells; note: potency is the fitted concentration of half-maximal effect; nearly all actives have a fitted effect of over 50% in size
VACV mCherry inh = vaccinia inhibition (mCherry reporter); Potency, µM (top dose mostly 36.5 µM), for inactives: at the top dose activity change, negative = inhibition, actives largely listed as inhibitors; Vaccinia virus mCherry reporter infection, fluorescence; actives 0.63% (n = 310,000); calls by dose curve; tested in A549 cells; note: potency is the fitted concentration of half-maximal effect; nearly all actives have a fitted effect of over 35% in size
MARV entry inh = Marburg virus entry inhibition | Potency, µM (doses to about 37.8 µM), inactives show at the highest dose activity change, negative = inhibition, hits mostly inhibitors | AID 540276 | Marburg virus pseudotyped entry inhibition, cell reporter | actives 1.8% (n = 300,000); calls by dose curve; tested in HEK293 cells; note: potency is the fitted concentration of half-maximal effect
VACV Venus inh = vaccinia inhibition (Venus reporter); Vaccinia virus Venus reporter expression, fluorescence; Potency, µM (series often up to 36.5 µM), for the others: top-dose activity change, negative = inhibition, usual class: inhibitors; actives 0.46% (n = 330,000); AID 720580; calls by dose curve; tested in A549 cells; note: potency is the fitted concentration of half-maximal effect; nearly all actives have a fitted effect of over 30% in size
FMDV inh = antivirals against foot and mouth disease virus | actives 1.2% (n = 410,000) | FMDV antiviral cell-based qHTS | Potency, µM (highest dose often 57.9 µM), without a hit: at the highest dose activity change, negative = inhibition, hits mostly inhibitors; calls by dose curve; tested in HEK293T cells; note: read-out not given here; potency is the fitted concentration of half-maximal effect; nearly all actives have a fitted effect of over 45% in size
HCMV inh = blocks human cytomegalovirus replication | HFF cells, HCMV-luciferase reporter, 72 h; active compounds read low | activity change, negative = inhibition, % at 57.5 µM | actives 4.5% (n = 410,000); in the data active = activity change below about -60%; inconclusive = no clear call, values can overlap the other calls; inactive = above about -39%
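Two compound doses tested in HFFs infected with HCMV-luciferase, MOI 1 PFU/cell, 72 h at 37C. Lysate luminescence read with OneGlo; data normalized against buffer-only and 10uM Salinomycin inhibitor controls.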
The depositor's hits bear a star; i = inactive; ? = inconclusive; · = no result shown; + = active, no number; ! = not confirmed by another sample; [ ] = remark or other dose. Hits are enriched below; roughly 6.5% of the tested compounds scored in any of these assays. % is set by controls: 0 for no effect and ±100 for the full control effect.

SMILES | Lassa entry inh | VACV mCherry inh | MARV entry inh | VACV Venus inh | FMDV inh | HCMV inh
COc1ccc2nc(NC(=S)N(C)C)sc2c1 | ? | ? | 10µM* | -26.1% | -50.3% | ?
O=C1C=CC(=O)N1c1ccc2c(c1)Cc1cc(F)ccc1-2 | -17.8%[46.1 µM] | ? | -13.1%[46.1 µM] | -4.4% | -12.2% | -21.2
CC[n+]1ccc(/C=C/c2c[nH]c3ccccc23)cc1 | · | · | · | · | ? | -94.1*
CC(NC1CCCCC1)C(O)C12CC3CC(CC(C3)C1)C2 (stereo not given) | ? | ? | 7.3µM* | -15.7% | -13.7% | -23.4
O=C(Nc1cccc2c1CCCC2)c1ccc(Cl)c([N+](=O)[O-])c1 | 0.4% | 2.8% | -6.5% | 4.3% | 25.1µM* | -26.0
CN1C2CCC1CC(OC(c1ccccc1)c1ccccc1)C2 (stereo not given) | · | · | 5.01µM* | · | ? | -31.5
O=C(Nc1ccc(F)cc1)C1CC(=O)n2cnnc2N1 (stereo not given) | 9.5%[46.1 µM] | i | -2.8%[46.1 µM] | -8.0% | 10.7% | -30.7
O=C1C(=O)c2ccccc2-c2ccccc21 | · | 2.82µM* | · | 4.47µM* | 5.62µM* | -101.1*
Fc1ccc(-c2nn3ncccc3c2-c2ccnc(Nc3ccc4c(c3)OCCO4)n2)cc1 | 7.91µM* | · | · | · | · | ·
COc1ccccc1C(=O)N(Cc1ccco1)Cc1ccccc1F | 1.2%[46.1 µM] | -6.1% | -0.1%[46.1 µM] | -9.2% | -6.7% | ?
O=C(Nc1ccncc1)c1ccc2c(c1)C(=O)N(C1CCCCC1)C2=O | -25.5% | ? | ? | ? | 14.1µM* | -29.9
COc1ccc(S(=O)(=O)c2c(O)c(C)cc(NS(=O)(=O)c3ccc(Cl)cc3)c2C(C)C)cc1 | -13.0%[46.1 µM] | -5.1% | ? | -7.1% | -15.7% | ?
CCN(CC)CC(O)CN1c2ccccc2Sc2ccccc21 (stereo not given) | ? | ? | 3.16µM* | -24.6% | -10.4% | ·
C/C(CC1CC2=C(CC1(C)C)C(C)(C)CCC2)=N\NC(N)=S (stereo not given) | ? | -14.1% | ? | ? | ? | -65.0*
Cn1cc([N+](=O)[O-])c(C(=O)Nc2nc(-c3ccc(Cl)cc3)cs2)n1 | ? | · | ? | 11.2µM* | ? | -96.4*
COc1ccc(CN2CCN(C(=O)CCC(=O)Nc3nnc(C(F)(F)F)s3)CC2)cc1F | · | -12.0%[7.34 µM] | · | 7.9%[7.34 µM] | -26.7% | -33.9
COc1ccccc1C(=O)Nc1ccnn1C1CCN(C(=O)c2ccoc2C)CC1 | 9.1%[46.1 µM] | -9.1% | -3.9%[46.1 µM] | -17.5% | 5.7% | -62.8*
Cc1nc2ccccc2nc1/C=C/c1ccc(N(C)C)cc1 | · | -10.7% | · | 20.3% | · | ·
O=C1CC(c2ccccc2)NC(=O)N1 (stereo not given) | -3.3% | · | -3.3% | -7.0% | -4.7% | -99.0*
Cc1cccc(CN2[C@@H](C)[C@H](c3ccccc3)Oc3cc(Br)ccc3S2(=O)=O)c1 | 1.0%[46.1 µM] | · | · | · | · | ?
O=C(CSc1nccc(=O)[nH]1)Nc1cc(C(F)(F)F)ccc1N1CCOCC1 | 2.5% | -8.4% | 10.5% | -8.3% | -0.5% | -9.1
CCSc1nnc2nc(C)cc(C)n12 | -8.2% | i | -0.3%[46.1 µM] | -0.6% | -14.1% | 54.9
N#CC1=C(SCC(N)=O)NC2=C(C(=O)c3ccccc32)C1c1ccc(Cl)cc1 (stereo not given) | -29.5% | · | ? | · | -15.0% | -60.4*
CCOc1cc(C(=O)N/N=C/c2ccoc2)cc(OCC)c1OCC | · | · | · | · | 4.9% | -88.0*
COc1ccc(C2=NS(=O)(=O)N(C)C(C(=O)NCc3ccccc3)=C2)cc1OC | 3.2%[46.1 µM] | -7.0% | 8.6%[46.1 µM] | -4.1% | -22.7% | -79.7*!
SMILES | Lassa entry inh | VACV mCherry inh | MARV entry inh | VACV Venus inh | FMDV inh | HCMV inh
O=C(c1ccccc1)N1CCN(C(=O)N2CCOCC2)CC1 | -1.9% | · | -9.9% | · | -7.2% | 56.9
COc1ccc(OC)c(CNc2ncnc3c2nc2n3CCCC2)c1 | ? | -12.5% | · | 3.3% | -5.1% | -30.6
Cc1ccc(-n2ncc(C(=O)NCCN3CCC(Cc4ccccc4)CC3)c2C2CCN(C(=O)OC(C)(C)C)CC2)cc1 | ? | ? | · | 11.2µM* | -14.7% | +
COc1cccc(/C=C(/C(=O)OCC(N)=O)c2ccccc2)c1 | · | -30.0% | -9.3%[46.1 µM] | -21.0% | -19.4% | -17.5
O=C(NCc1ccco1)c1ccc2c(c1)N(Cc1ccccc1)C(=O)c1ccccc1S2(=O)=O | -18.2%[46.1 µM] | -10.0% | 0.8%[46.1 µM] | -6.2% | -9.2% | -19.6
CCCCNc1nc(-c2ccccc2)c(C(=O)OCC)cc1C#N | 11.2µM* | · | ? | -28.7% | -14.6% | -3.2
CC(=O)c1ccc(NC(=O)Nc2ccccc2)cc1 | 8.2µM* | -12.2% | ? | -7.1% | · | 88.7
Cc1cc(S(=O)(=O)Nc2ccc(C(=O)NCC3(N4CCCCC4)CCCCC3)cc2)ccc1F | ? | -13.6% | 11.2µM* | -5.3% | -23.4% | -4.9
Cc1ccc(Cn2nc(C)c(C(=O)NCC(c3cccs3)N3CCOCC3)c2Cl)cc1 (stereo not given) | 12.6µM* | i | -13.1% | -13.7% | ? | ?
CCCN1C(=O)C(O)(CC(=O)c2ccc(CC)cc2)c2ccccc21 (stereo not given) | 20.9%[46.1 µM] | -10.3% | · | -11.4% | -8.4% | -12.4
Cc1cc(C)nc(N2CCC(C(=O)N3CCN(c4cc(Cl)ccc4C)CC3)CC2)n1 | -11.3% | · | ? | · | 28.2µM* | 53.2
CC1CCC(NC(=O)c2ccc3c(c2)N(Cc2cccc(Cl)c2)C(=O)c2ccccc2S3(=O)=O)CC1 (stereo not given) | 9.6%[46.1 µM] | -11.0% | · | -6.2% | 11.1% | ?
O=C1CC(=O)CC(c2ccccc2)C1 | · | i | · | 6.8% | 43.9% | -7.7
COC1=C(OC)C(=O)c2ccccc2C1=O | 20.6µM* | -16.4% | ? | -12.5% | · | ·
O=C(Nc1cccs1)Nc1cc(C(F)(F)F)ccc1Cl | · | -24.3% | ? | -24.9% | 7.8% | -25.5
Cc1ccc(C(C)C)c(OCC(=O)Nc2ccccc2N2CCN(C)CC2)c1 | 10µM* | · | ? | ? | 31.6µM* | -73.7*
O=C(NCc1ccncc1)c1csc(N2CCN(Cc3cccc(C(F)(F)F)c3)C2=O)n1 | · | · | · | · | · | -13.3
COc1ccccc1CNS(=O)(=O)c1ccc2c(c1)NC(=O)CC(=O)N2 | 9.0%[46.1 µM] | -8.7% | -1.1%[46.1 µM] | -8.1% | -10.1% | 1.1
Cc1cc(SCC(=O)NCc2ccc(Cl)cc2)nc(=O)[nH]1 | 27.0%[46.1 µM] | -4.4% | · | -5.8% | 0.0% | 20.5
CSc1sc(C(=O)NCC2CC2)cc1S(=O)(=O)C(C)C | ? | -18.0% | -1.3%[46.1 µM] | -9.0% | -16.1% | -2.4
O=C(Nc1nc2ccccc2n1CCN1CCOCC1)c1ccccc1 | -14.6% | -3.7% | -8.4% | -14.0% | -20.0% | 5.2
Cc1ccc(/C=C/c2onc(C)c2S(=O)(=O)N2CCC(C(=O)N3CCC(N(C)C(C)C)CC3)CC2)cc1 | -28.8%[46.1 µM] | -28.9% | · | ? | -7.0% | -100.7*
Cc1ccc(C(C)C)cc1OCC(=O)Nc1nnc(C2CC2)s1 | ? | 2µM* | ? | 13.9% | -13.5% | -84.0*

High-throughput results: PubChem BioAssay, National Center for Advancing Translational Sciences (NCATS)
